FBW7 act – activators of human E3 ligase FBW7; Q969H0; AlphaScreen FBW7–phospho-cyclin E peptide binding, activator screen; normalized activity (activation), % at 26.1 µM; 650,000 compounds, 0.13% hits; AID 1259310; in the data active = normalized activity above about 1.9%;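 note: purified mutant Fbw7 with reduced substrate affinity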
MITF inh – human MITF inhibition, primary screen. AlphaScreen MITF homodimerization, bead proximity signal. inhibition, % at 2.6 µM. AID 1259374. 650,000 compounds, 0.91% hits; in the data active = inhibition above about 50%
Target sequence (O75030 whole entry, looked up): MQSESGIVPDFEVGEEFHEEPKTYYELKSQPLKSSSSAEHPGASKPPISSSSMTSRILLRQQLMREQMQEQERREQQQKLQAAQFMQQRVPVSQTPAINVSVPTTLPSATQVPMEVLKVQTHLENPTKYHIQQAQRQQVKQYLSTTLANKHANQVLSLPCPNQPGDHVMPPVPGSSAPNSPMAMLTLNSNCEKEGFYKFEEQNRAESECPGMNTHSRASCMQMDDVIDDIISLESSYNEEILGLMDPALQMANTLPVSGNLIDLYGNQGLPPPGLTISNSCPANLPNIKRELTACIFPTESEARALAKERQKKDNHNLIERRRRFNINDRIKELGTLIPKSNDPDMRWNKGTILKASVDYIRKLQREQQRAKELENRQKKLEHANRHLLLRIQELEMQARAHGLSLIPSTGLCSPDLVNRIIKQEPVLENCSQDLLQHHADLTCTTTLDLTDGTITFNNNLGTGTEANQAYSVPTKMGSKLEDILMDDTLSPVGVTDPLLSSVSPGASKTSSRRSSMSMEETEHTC
TEAD-YAP inh – TEAD-YAP interaction inhibition | HEK-TIYL cells, TEAD-Gal4/YAP UAS-luciferase luminescence | inhibition, % at 9.12 µM | 640,000 compounds, 1.4% hits | AID 1259422; in the data active = inhibition above about 32%
GPR151 activ – human GPR151 activation; Q8TDV0; PathHunter beta-arrestin GPR151 cells, luminescence; activation, % at 11.2 µM; 650,000 compounds, 1% hits; in the data active = activation above about 4.9%
MITF inh conf – human MITF inhibition, confirmation | AlphaScreen MITF homodimerization, biotin/His-MITF beads | AID 1259372 | shares compounds with MITF inh | 4,700 compounds, 16% hits | inhibition, % at 2.6 µM;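 active = inhibition above a cutoff derived from the DMSO control wells, cut at about 28% in these data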;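 note: inhibitors lower the bead chemiluminescence by keeping MITF from dimerizing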
AlphaScreen DR – AlphaScreen optical interference, dose response counter-screen. shares compounds with MITF inh. AlphaScreen optical interference counterscreen, cell-free. IC50, µM. 480 compounds, 6% hits; call rule not given here
AlphaScreen intf2 – optically interferes with AlphaScreen signal | shares compounds with MITF inh | LysRS AlphaScreen counterscreen, signal interference, triplicate | inhibition, % at 2.6 µM | 4,700 compounds, 7.6% hits | AID 1259376;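 active = inhibition above a cutoff derived from the DMSO control wells, cut at about 30% in these data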
Of the large screens only hits and unclear results are named; the others gave an inactive call (follow-up assays come after a bar, where shown). A selection: hits, their analogues and other compounds. The true share with any hit is near 3.4%.

O=C(N/N=C/C=C\c1ccco1)c1ccccn1	MITF inh 101.3 | MITF inh conf 93.9 | AlphaScreen intf2 69.4
CC1Cc2nn(-c3ccccc3)c(-c3cccnc3)c2C(=O)C1C (stereo unspecified)	none
O=C(NCc1ccccc1)N1CCN2C(=O)[C@H]3CCCN3C(=O)[C@H]2C1	MITF inh 76.3 | MITF inh conf 68.5 | AlphaScreen DR inactive | AlphaScreen intf2 inactive
Cc1cc(=O)[nH]c(N/N=C/c2cccc(Cl)c2Cl)n1	MITF inh 79 | MITF inh conf inactive | AlphaScreen intf2 inactive
Cc1cc(C(=O)N=c2sc3cc4c(cc3n2C)OCCO4)no1	MITF inh 76 | MITF inh conf inactive | AlphaScreen intf2 inactive
O=S(=O)(c1ccc2c(c1)OCCO2)N1CCN(c2cc(N3CCCC3)ncn2)CC1	MITF inh 80 | MITF inh conf inactive | AlphaScreen intf2 inactive
CC(C)(C)c1csc(Nc2ccc3cccc(O)c3n2)n1	none
O=C(c1ccc(C2SCC(=O)N2CCc2ccccc2)cc1)N1CCCC1 (stereo unspecified)	none
O=C(c1ccco1)N1CCN(Cc2ccc3c(c2)OCO3)CC1	MITF inh 62 | MITF inh conf inactive | AlphaScreen intf2 inactive
Cc1ccccc1-c1nnc2sc(NC(=O)CCc3ccccc3)nn12	none
CC(C)(C)OC(=O)N[C@H]1CC[C@H](C(=O)Nc2ccc3[nH]ncc3c2)C1	none
CCN(CC)c1nc(-c2ccc(C)cc2)nc2ccccc12	none
FC(F)Oc1ccc(Nc2nccc(-c3cncc(N4CCOCC4)c3)n2)cc1	none
COc1ccc(NC(=O)COc2ccccc2C)cc1OC	none
O=C(O)C1CC=CCC1C(=O)Nc1nncs1 (stereo unspecified)	MITF inh 53 | MITF inh conf 48 | AlphaScreen DR inactive | AlphaScreen intf2 inactive
O=C(CSc1nc2ccccc2n1CC(=O)N1CCOCC1)NC1CC1	none
O=S(=O)(O)c1ccc(N/N=C/c2c(Cl)nc3sccn23)cc1	none
O=[N+]([O-])c1cccc(CN2CCN(Cc3ccccn3)CC2)c1	MITF inh 101 | MITF inh conf inactive | AlphaScreen intf2 inactive
O=C(NC1CCCCC1)c1nn2c(c1Br)NC(c1cccs1)CC2C(F)(F)F (stereo unspecified)	MITF inh 60 | MITF inh conf inactive | AlphaScreen intf2 inactive
COc1ccc(Nc2nc3nonc3nc2Nc2ccc(OC)cc2)cc1	none
N#Cc1ccccc1NC(=O)CSc1ccc(Br)cc1	none
CN(C)CCOc1ccccc1-c1ccccc1	MITF inh 61 | MITF inh conf inactive | AlphaScreen intf2 inactive
CCc1ccc(/C=N/NS(=O)(=O)c2ccc(Cl)cc2)s1	none
O=C(CNCCN1CCCCC1)Nc1ccc(N2CCCCCC2)cc1	MITF inh 91 | MITF inh conf inactive | AlphaScreen intf2 34
CC(C)(C)c1cc(Cl)ccc1OCCN1CCNCC1	MITF inh 59 | MITF inh conf inactive | AlphaScreen intf2 inactive
Fc1ccccc1CSc1nnc2c(n1)OC(c1ccccn1)Nc1ccccc1-2 (stereo unspecified)	none
CCOC(=O)CSC1=C(C#N)C(=O)NC(c2ccc(OC)cc2)S1 (stereo unspecified)	none
CC1(C)OC(=O)C(=CNc2cccc(F)c2)C(=O)O1	none
CC(=O)N1CCN(c2ccc(NC(=S)NC(=O)c3ccccc3)cc2)CC1	MITF inh 52 | MITF inh conf inactive | AlphaScreen intf2 inactive
N=c1sccn1CC(=O)Nc1ccc2c(c1)OCCO2	none
COc1ccc(C(=O)NCc2nnc(SCC(=O)N3N=C(c4ccc(Br)cc4)CC3c3ccc(OC)cc3)n2C)cc1 (stereo unspecified)	none
CN(C)CCCn1c(SCc2ccccc2)nnc1-c1ccncc1	MITF inh 73 | MITF inh conf inactive | AlphaScreen intf2 inactive
COc1ccc(C(=O)N/N=C/c2cccc(OC)c2O)cc1	none
O=C(NCCOc1ccccc1)c1cncc(-c2cccs2)c1	none
Cc1ccc(CN2CCN3C(=O)[C@@H]4C[C@@H](O)CN4C(=O)[C@H]3C2)s1	none
c1ccc(-n2cnc3c(NCc4cccnc4)nc(N4CCN(c5ccccn5)CC4)nc32)cc1	none
CSc1nc2ccc(NC(=O)CN3C(=O)c4ccccc4C3=O)cc2s1	none
COc1cc(OC)c(CN2CCCC(CO)C2)cc1Br (stereo unspecified)	MITF inh 55 | MITF inh conf inactive | AlphaScreen intf2 inactive
COCCNCCOc1ccccc1C(C)C	MITF inh 58 | MITF inh conf inactive | AlphaScreen intf2 42
CC(C)C[C@@H]1NC(=O)[C@H]2CN(C(=O)NCc3ccccc3)CCN2C1=O	MITF inh 78.3 | MITF inh conf 72.3 | AlphaScreen DR inactive | AlphaScreen intf2 inactive
NC(=O)c1ccc2nc(-c3cccs3)sc2c1	MITF inh 73, TEAD-YAP inh 33 | MITF inh conf 60 | AlphaScreen DR inactive | AlphaScreen intf2 inactive
CC1CCCCN1Cc1ccccc1C#N (stereo unspecified)	MITF inh 71.1 | MITF inh conf inactive | AlphaScreen intf2 inactive
c1ccc2c(Nc3nc(NCc4nc5ccccc5[nH]4)c4ncn(-c5ccsc5)c4n3)nccc2c1	MITF inh 62 | MITF inh conf inactive | AlphaScreen intf2 inactive
CC(=O)Nc1ccc(N2C(=O)CC(NC3CCCC(C)C3C)C2=O)cc1 (stereo unspecified)	none
COc1ccc(OCCNCc2ccco2)cc1	MITF inh 52 | MITF inh conf inactive | AlphaScreen intf2 inactive
C=CCOCC(O)Cn1c(NC2CCCCC2)nc2c1c(=O)[nH]c(=O)n2C (stereo unspecified)	none
Nn1c(SCC(=O)Nc2ccc(OCc3ccccc3)cc2)nnc1-c1ccccc1	none
O=C(C1CCN(Cc2cccnc2)CC1)N1CCN(C/C=C/c2ccccc2)CC1	MITF inh 58 | MITF inh conf inactive | AlphaScreen intf2 inactive
Cc1cccc(CN2CCC(N3CCC(C(=O)NC4CCOC(C)(C)C4)CC3)CC2)n1 (stereo unspecified)	none
Cc1[nH]c2ccccc2c1CCNC(=O)c1ccc(Cl)c(Cl)c1	none
COc1ccc(CN2CCC(C(=O)N3CCc4ccccc4C3)CC2)c(OC)c1	MITF inh 53 | MITF inh conf inactive | AlphaScreen intf2 inactive
Cc1ccccc1NC(=O)N1CCN(CC(=O)c2ccco2)CC1	MITF inh 54 | MITF inh conf inactive | AlphaScreen intf2 inactive
CN1CCN(CC(=O)Nc2ccccc2N2CCCCCC2)CC1	MITF inh 62 | MITF inh conf inactive | AlphaScreen intf2 inactive
CC(C)c1ccc(/C=C2\CC/C(=C\C=N\N(C)C)C2=O)cc1	none
CNC(=O)NC(=O)C(C)N1CCN(c2ccccn2)CC1 (stereo unspecified)	none
